The target of assay [1] is Cytochrome P450 3A4 (Homo sapiens) (UniProt P08684). In words: qHTS Assay for Inhibitors and Substrates of Cytochrome P450 3A4 (AID 884). For activity change, negative = inhibition: % is set by controls: 0 for no effect and ±100 for the full control effect. Note: nearly all actives have a fitted effect of over 50% in size. Note: potency is the fitted concentration of half-maximal effect. Summed up:
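20 nM human CYP3A4 with 25 uM Luciferin-PPXE (at KM) in 200 mM KPO4, preincubated 10 min with compound; NADPH regeneration started a 60 min RT reaction. Luciferin detected by luminescence, normalized to 57 uM ketoconazole as full inhibition.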

Assay [2] is described as follows: Confirmation and Secondary Assay for Modulators of Hemoglobin Beta Chain Splicing at IVS2 654 locus (AID 910).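 Note: HeLa cells stably carrying EGFP split by mutant beta-globin IVS2-654 intron; per-well total GFP intensity by laser scanning cytometry after 2-day treatment; % of control where 0% means no effect.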 Summed up:
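Readout: per-well total peak green fluorescence (488 nm ex, 500–520 nm em) from objects 5–250 µm, reflecting correct splicing of an EGFP-654 reporter. Compounds were applied for 2 days at 37 °C to overnight-plated HeLa EGFP-654 cells; controls were DMSO and 500 nM IVS2-654 PNA.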

Assay [3] can be described thus: Confirmation and Secondary Assay for Modulators of Hemoglobin Beta Chain Splicing at IVS2 705 locus (AID 930).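 Note: HeLa cells stably expressing the EGFP-705 splicing reporter; GFP fluorescence per well restored by corrected splicing of the IVS2-705 intron in EGFP; % of control where 0% means no effect.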 Summed up: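 HeLa EGFP-705 reporter; 500 cells/well, o/n 37C 5% CO2; cpd 2 d; 488 ex/500-520 em laser scan; total peak GFP intensity/well. Ref: 500 nM […] antisense PNA.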
A short description of assay [4]: qHTS Assay for Lipid Storage Modulators (AID 1519; calls by dose curve; for activity change, negative = inhibition: % is set by controls: 0 for no effect and ±100 for the full control effect). To be noted: Drosophila S3 cells, BODIPY lipid droplet/cell ratio, laser cytometry, cells loaded with oleic acid; for activity change, negative = inhibition: at 57.5 µM (top of the series). Summed up:
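Cells seeded at 5,000 per well were treated with compounds over a concentration series and loaded with oleic acid (400 uM, as added). Lipid droplet fluorescence (488 nm excitation, 500-530 nm channel) was read by laser-scanning cytometry and normalized to 20 uM Triacsin C.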

Assay [5] has as its target Ubiquitin carboxyl-terminal hydrolase 1 (Homo sapiens) (UniProt O94782). In words: Inhibitors of USP1/UAF1: Pilot qHTS (AID 504865).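 Note: rhodamine fluorescence freed from ubiquitin-rhodamine substrate followed over time; top concentration of the series differs between compounds; % is set by controls: 0 for no effect and ±100 for the full control effect; nearly all actives have a fitted effect of over 35% in size.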 Summed up: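 In 50mM HEPES pH 7.8 containing 0.5mM EDTA, 1mM TCEP, 0.1 mg/ml BSA and 0.01% Tween-20, 1nM USP1/UAF1 is exposed to compound for 15 min, then Ub-Rho (150nM final) is added and fluorescence is read over time.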
Background: Quantitative high-throughput screening tests each substance at several concentrations.

Assay [6] concerns the target Cytochrome P450 3A4 (Homo sapiens) (UniProt P08684). In words: qHTS Assay for Activators of Cytochrome P450 3A4 (AID 885). Note: nearly all actives have a fitted effect of over 65% in size. Summed up:
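Steps: enzyme/substrate mix dispensed; compound added, 10 min RT; NADPH regeneration solution added, 60 min RT; luciferin detection buffer stops reaction; 20 min later luminescence measured.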

[7] abbreviates: measured here: cell count channel max response.
The mark [8] stands for this setting: measured here: lipid channel max response.

Values joined by “and” are separate entries in the source; they are usually repeats but may differ in a detail not shown here. Identical values can stand only once. Inconclusive results are not listed. Where a structure was tested more than once in an assay, its records may differ in their call. Active and inactive are the calls of the source. Unless noted, calls come from the whole dose curve; as a rule, active = well fitted curve in the direction sought with a large enough effect; inconclusive = small, poorly fitted or top-dose-only effect, or another doubt; inactive = no such curve, though single readings can be large; an effect the other way counts as inactive or inconclusive.

Sequence of Cytochrome P450 3A4 (Homo sapiens) (P08684 whole entry, looked up): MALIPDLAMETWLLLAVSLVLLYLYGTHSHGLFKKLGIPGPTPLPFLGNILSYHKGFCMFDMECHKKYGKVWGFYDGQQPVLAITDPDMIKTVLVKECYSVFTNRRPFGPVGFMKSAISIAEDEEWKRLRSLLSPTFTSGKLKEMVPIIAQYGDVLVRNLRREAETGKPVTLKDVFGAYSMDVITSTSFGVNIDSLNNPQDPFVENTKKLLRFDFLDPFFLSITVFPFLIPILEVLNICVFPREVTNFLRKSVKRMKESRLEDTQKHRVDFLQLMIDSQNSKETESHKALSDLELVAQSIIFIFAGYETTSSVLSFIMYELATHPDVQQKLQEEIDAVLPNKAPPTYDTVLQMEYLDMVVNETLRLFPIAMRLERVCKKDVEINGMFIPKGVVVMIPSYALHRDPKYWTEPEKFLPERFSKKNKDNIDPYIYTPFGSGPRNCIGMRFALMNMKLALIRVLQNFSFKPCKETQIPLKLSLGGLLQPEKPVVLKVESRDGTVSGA
Sequence of Ubiquitin carboxyl-terminal hydrolase 1 (Homo sapiens) (O94782 whole entry, looked up): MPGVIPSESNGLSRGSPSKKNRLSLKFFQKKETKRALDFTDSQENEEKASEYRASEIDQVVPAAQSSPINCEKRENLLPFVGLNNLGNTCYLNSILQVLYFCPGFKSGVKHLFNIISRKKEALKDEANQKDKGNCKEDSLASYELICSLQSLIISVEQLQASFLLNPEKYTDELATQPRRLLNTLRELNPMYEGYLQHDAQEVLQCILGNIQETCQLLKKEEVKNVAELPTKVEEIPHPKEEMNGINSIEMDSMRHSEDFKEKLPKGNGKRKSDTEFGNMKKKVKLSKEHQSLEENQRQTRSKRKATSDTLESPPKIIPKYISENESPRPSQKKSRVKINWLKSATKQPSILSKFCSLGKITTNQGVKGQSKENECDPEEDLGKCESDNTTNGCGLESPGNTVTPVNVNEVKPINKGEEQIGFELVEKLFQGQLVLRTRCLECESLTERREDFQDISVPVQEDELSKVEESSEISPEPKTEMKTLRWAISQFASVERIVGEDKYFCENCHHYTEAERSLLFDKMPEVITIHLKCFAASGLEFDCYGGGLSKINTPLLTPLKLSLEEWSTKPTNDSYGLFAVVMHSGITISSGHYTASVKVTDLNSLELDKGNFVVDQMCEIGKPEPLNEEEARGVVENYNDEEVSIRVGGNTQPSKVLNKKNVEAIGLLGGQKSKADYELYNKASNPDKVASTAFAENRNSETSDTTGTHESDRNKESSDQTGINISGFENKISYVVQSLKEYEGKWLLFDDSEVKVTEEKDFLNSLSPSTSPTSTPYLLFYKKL

Take `CN1C2CC(OC(=O)C(CO)c3ccccc3)CC1C(O)C2` (stereo not given): the Potency entry in assay [1], in assay [2], in assay [3] and in assay [5] was “inactive” in each case. In addition, in assay [4], the activity change, negative = inhibition was 5.64% (inactive). Besides, the figures for the max response in assay [4] (setting [7]) and in assay [4] (setting [8]) were 7.52% and 14.4%, respectively.
Consider `COC1C(O)C(C)O[C@H](OC2CC[C@@]3(C=O)C4CC[C@]5(C)C(C6=CC(=O)OC6)CC[C@@]5(O)C4CC[C@@H]3C2)C1O` (stereo not given in full), for which the Potency result in assay [1], in assay [2], in assay [3] and in assay [5] was “inactive” throughout. The activity change, negative = inhibition in assay [4] is 3.31% (inactive). Moreover, the max response is 21.5% in assay [4] (setting [7]) and 24.5% in assay [4] (setting [8]).
As for `CCN1C[C@]2(COC)C(O)C[C@H](OC)[C@@]34C5C[C@]6(O)C(OC)C(O)[C@](OC(C)=O)(C5C6OC(=O)c5ccccc5)C(C(OC)C23)C14` (stereo not given in full), the Potency result in assay [1], in assay [2], in assay [3] and in assay [5] was “inactive” in each case. Besides, in assay [4], the activity change, negative = inhibition was 4.84% (inactive). Besides, the figures for the max response in assay [4] (setting [7]) and in assay [4] (setting [8]) were 13.6% and 24%, respectively.
Take `COc1cc(C2c3cc4c(cc3C(OC(C)=O)[C@H]3COC(=O)C23)OCO4)cc(OC)c1OC` (stereo not given in full): in assay [1], the Potency result was “inactive and 1.26 µM (active)”. In addition, the Potency entry in assay [6], in assay [2], in assay [3] and in assay [5] was “inactive” each time. In addition, the activity change, negative = inhibition in assay [4] is 0.38% (inactive) and 4.56% (inactive). In addition, the max response in assay [4] (setting [7]) was 26.1% and 10%; in assay [4] (setting [8]), 22.6% and 16.4%.
In the case of `COc1cc2c3cc1Oc1c(OC)c(OC)cc4c1C(Cc1cccc(c1)Oc1ccc(c(O)c1)CC3N(C)CC2)N(C)CC4` (stereo not given), the Potency entry in assay [1], in assay [2], in assay [3] and in assay [5] was “inactive” in each case. Moreover, in assay [4], the activity change, negative = inhibition is 6.04% (inactive). For the same molecule, the max response was 15.8% in assay [4] (setting [7]) and 22.7% in assay [4] (setting [8]).
Take `O=C(NC(=O)c1ccccc1Cl)Nc1ccc(OC(F)(F)F)cc1`: the Potency entry in assay [1], in assay [2], in assay [3] and in assay [5] was “inactive” each time. Moreover, the activity change, negative = inhibition in assay [4] was 8.39% (inactive). The max response in assay [4] (setting [7]) turned out to be 0.34%; in assay [4] (setting [8]), 9.8%.
`NC(=O)c1ccc(N)nc1`: the Potency entry in assay [1], in assay [2], in assay [3] and in assay [5] was “inactive” each time. Besides, in assay [4], the activity change, negative = inhibition was 2.67% (inactive). Besides, the max response in assay [4] (setting [7]) worked out at 16.6%; in assay [4] (setting [8]) it was 22.3%.
Turning to `CCC(N)C(O)c1ccc(O)c(O)c1` (stereo not given), the Potency result in assay [1], in assay [2], in assay [3] and in assay [5] was “inactive” each time. The activity change, negative = inhibition in assay [4] is 5.92% (inactive). For the same molecule, the max response in assay [4] (setting [7]) turned out to be 7.01%; in assay [4] (setting [8]) it was 16.7%.
With `C/C=C(/C)C(=O)OC1CC[C@]2(C)C3CCC4[C@]5(O)CC(O)[C@]6(O)C(CN7CC(C)CCC7[C@]6(C)O)[C@]5(O)C[C@@]42O[C@]13O` (stereo not given in full), the Potency entry in assay [1], in assay [2], in assay [3] and in assay [5] was “inactive” throughout. The activity change, negative = inhibition in assay [4] was 5.46% (inactive). For the same molecule, the max response was 6.5% in assay [4] (setting [7]) and 12.3% in assay [4] (setting [8]).
Regarding `C=C1C2CCC3[C@@](CC[C@@H]4C(C(=O)O)CC(OC5OC(CO)C(OS(=O)(=O)O)C(OS(=O)(=O)O)C5OC(=O)CC(C)C)C[C@]34C)(C2)C1O` (stereo not given in full), the Potency entry in assay [1], in assay [2], in assay [3] and in assay [5] was “inactive” in each case. In addition, the activity change, negative = inhibition in assay [4] was 1.97% (inactive). Moreover, the max response is -12% in assay [4] (setting [7]) and -7.92% in assay [4] (setting [8]).
For the molecule `CC(N)[C@@H](O)c1ccccc1` (stereo not given in full), the Potency entry in assay [1], in assay [2], in assay [3] and in assay [5] was “inactive” in each case. Further, the activity change, negative = inhibition in assay [4] was 6.04% (inactive). Besides, the max response is 11.6% in assay [4] (setting [7]) and 28.2% in assay [4] (setting [8]).
As to `CC(=O)CC1CCCCN1` (stereo not given), the Potency entry in assay [1], in assay [2], in assay [3] and in assay [5] was “inactive” in each case. The activity change, negative = inhibition in assay [4] was 4.86% (inactive). In addition, the max response in assay [4] (setting [7]) was determined as 11.3%; in assay [4] (setting [8]), 14.1%.

The values above are taken from PubChem BioAssay (NCATS).
